Assay results as given in the supplement of paper PMC9948646.

These molecules were tested on gramicidin D channels in DC22:1PC lipid vesicles (bilayer-modifying potency) (assay: initial Tl+ fluorescence quench rate relative to no-drug control (NormRate, gramicidin monomer-dimer shift) (ratio (fold of control)); higher = stronger bilayer-modifying effect (equilibrium shifted toward conducting dimers), active = 1.5 or more). Conditions: 10 µM; lipid concentration 50 µM; temperature: 25 °C.
Description: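 Stopped-flow fluorescence quench assay: ANTS-loaded DC22:1PC large unilamellar vesicles doped with gramicidin D (1:2000), 50 µM lipid, equilibrated 10 min with 10 µM drug (0.1% DMSO), mixed with Tl+ quench buffer at 25°C. Initial quench rate (Tl+ influx) was fitted with a modified stretched exponential and normalised to the no-drug control rate (NormRate); duplicates from two independent LUV preparations (triplicates for 7 drugs).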

Initial Tl+ fluorescence quench rate, inactive:
O=C(NC1CC1)c1ccc(N2CCC(Cc3ccccc3)CC2)nc1 1.43, CCC(=O)Nc1ccccc1C(=O)Nc1ccccn1 1.12, O=C(NCc1ccco1)N1CCN(Cc2ccc(Cl)s2)CC1 1.03, N#Cc1ccc(-c2ccc(OCC(N)=O)cc2)cc1 1.06, COc1cc(N[C@H](C)CCCN)c2ncccc2c1 1.02, Cc1cc(C)n2nc(C(=O)Nc3cc(C(F)(F)F)ccc3N3CCOCC3)nc2n1 1.17, Cc1nc(-c2ccccn2)nc(NCCc2ccc(S(C)(=O)=O)cc2)c1Cl 1.13, NS(=O)(=O)c1cccc(-c2ccc3ncc(N4CCOCC4)nc3c2)c1 1.41, CC(=O)NC[C@@H]1CN(c2ccc(N3CCOCC3)c(F)c2)C(=O)O1 1.08, NS(=O)(=O)c1cncc(-c2ccc3nccc(-c4cn[nH]c4)c3n2)c1 1.18, CCc1ccc(S(=O)(=O)Nc2cc(CN3CCN(CCC(C)C)CC3)ccc2C)cc1 1.29, C[C@H]1COC2(CCN(c3nc(=O)c4cc(C(F)(F)F)cc([N+](=O)[O-])c4s3)CC2)O1 1.08, O=C(C1CCN(c2nnnn2-c2ccccc2)CC1)N1CCc2ccccc2C1 1.23, Nc1nccc2ccc(Oc3ccncc3)cc12 1.1, Nc1nccc2ccc(-c3ccc4nccn4c3)cc12 1.17, Cc1cc(NCC(C)C)c2n[nH]c(-c3ccccc3)c2n1 1.11, CCOc1ccc(OCC(=O)Nc2cc(C)cc(C)c2)cc1 1.45, CC(C)[C@@H](Oc1cccc2ccccc12)C(=O)O 1.1, COc1cccc(-n2nnnc2S(=O)(=O)Cc2ccccc2)c1 1.07, O=C(Nc1cnc2ccccc2c1)c1cccc(-n2cnnn2)c1 1.26, CNc1nnc(Sc2cnn(-c3ccccc3)c(=O)c2Cl)s1 1.04, Cc1ccc(NC(=O)c2cc(S(=O)(=O)NC(C)(C)C)ccc2C)nc1 1.21, COc1ccc(CCN2CCC(NCc3cccc(N(C)C)c3)CC2)cc1 1.07, COc1cc(C2=NCCN2)ccc1-n1cc(-c2cccc(C3=NCCN3)c2)nn1 1.15, Cc1cc(C(=O)Nc2ccc(-c3ccccc3)cc2)no1 1.11, CS(=O)(=O)c1ccccc1C(=O)N(Cc1ccccc1)c1ccccc1 1.09, Cc1nn2c(O)c3c(nc2c1-c1ccc(F)cc1)CCCC3 1.07

Initial Tl+ fluorescence quench rate, active:
O=C(Nc1ccccc1)c1ccc(-c2cc3ccncc3cc2OC2CCNCC2)s1 1.8, c1ccc(-c2nc(NC3CCCCC3)cc(C3CC3)n2)nc1 1.76, COc1ccc([C@H]2CC(c3cccs3)=NN2C(=O)c2ccco2)cc1OC 1.86, CCN(CC)S(=O)(=O)c1ccc(C(=O)Nc2cc(C)nn2-c2nc(C)c(C)c(=O)[nH]2)cc1 1.57, CCCn1nnc(NC(=O)COc2ccc(C3CCCCC3)cc2)n1 2.51, Cc1cc(C)cc(COc2ccc3c(C)c(CCC(=O)O)c(=O)oc3c2C)c1 2.64, CC(C)[C@H](NC(=O)Cc1cccc2ccccc12)C(=O)Nc1cccc(C#N)c1 1.74, Cc1cnc(N2CCN[C@@H](Cc3ccccc3)C2)nc1Oc1ccc(-n2ccnc2)cc1 1.72, COC(=O)c1c(NC(=O)c2c(F)c(F)c(F)c(F)c2F)sc2c1CCCCC2 1.72, CCN(CC)S(=O)(=O)c1ccc(Cl)c(C(=O)Nc2ccc3nc(C)sc3c2)c1 2.06, C[C@@H](Oc1cccc(Cl)c1)C(=O)Nc1ccc2oc(-c3ccncc3)nc2c1 1.72, O=C(Nc1ccc(N2CCNCC2)cc1)c1ccn2ncc(-c3cccc(Cl)c3)c2n1 2.57, O=C(CCC1CCCCC1)Nc1cccc(-c2nnc(-c3ccco3)o2)c1 1.57
